20 compounds from PubChem BioAssay (NCI) can be followed below.

Assay [1] can be described thus: NCI Yeast Anticancer Drug Screen. Data for the rad50 strain (AID 155).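 Further: 0% = growth of vehicle-only cultures of the same strain.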 The conditions noted are these: S. cerevisiae rad50 strain growth inhibition; at 50.0 µM; active compounds read high. The method in brief:
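Growth of the mutant yeast was measured after compound exposure and referenced to vehicle-treated cultures.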

The nature of assay [2]: NCI Yeast Anticancer Drug Screen. Data for the mec2-1 strain (AID 157). The conditions noted are these: S. cerevisiae mec2-1 strain, at 50.0 µM, active compounds read high. The method in brief:
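Cells of the genetically defined mec2-1 yeast strain are incubated with test compound. Inhibition of growth is calculated against vehicle-treated controls.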

Assay [3] in a line: NCI Yeast Anticancer Drug Screen. Data for the sgs1 mgt1 strain (AID 161).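 Further: 0% = growth of cultures given vehicle only.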 The conditions noted are these: S. cerevisiae sgs1 mgt1 strain, at 50.0 µM, active compounds read high. The method in brief:
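Genetically altered yeast, compound exposure, growth inhibition relative to vehicle.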

The nature of assay [4]: NCI Yeast Anticancer Drug Screen. Data for the cln2 rad14 strain (AID 165).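 Further: 0% = growth equal to vehicle treated cultures.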 The conditions noted are these: S. cerevisiae cln2 rad14 strain, at 50.0 µM, active compounds read high. The method, boiled down: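 The screen exposed genetically defined yeast (cln2 rad14) to test compounds and scored growth inhibition relative to vehicle-treated controls.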
Assay [5] is described as follows: NCI Yeast Anticancer Drug Screen. Data for the bub3 strain (AID 167). To be noted: S. cerevisiae bub3 mutant strain, at 50.0 µM, active compounds read high. The method in brief:
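Whole-cell yeast assay. The mutant strain was incubated with compounds, and growth inhibition was determined by comparison with vehicle-treated cells.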

The nature of assay [6]: NCI Yeast Anticancer Drug Screen. Data for the mlh1 rad18 strain (AID 175). To be noted: S. cerevisiae mlh1 rad18 strain growth inhibition; at 50.0 µM; active compounds read high. The method, boiled down:
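Compound-treated yeast growth, normalised to vehicle controls. Strain bears defined DNA repair mutations.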

The panel holds about 79,000 compounds, 15% with a hit somewhere; the sample as a whole holds those more often. Unmarked numbers belong to inactive results. The source made the active and inactive calls. No stated cut-off is given here; in the data, active means growth inhibition above about 70%; inactive means the rest. Where a SMILES comes first, the peptide text is derived from it. [ ]: non-standard residue; d: D form. The star is where a group is joined. ONb = O=[N+]([O-])c1ccc(CO*)cc1; AllylGly = C=CC[CH](N)C(=O)O; Boc = CC(C)(C)OC(=O)*

Turning to `O=C(O)c1c(-c2ccc(Cl)cc2)c(-c2ccc(Cl)cc2)nn(CCO)c1=O`, the growth inhibition is 33.8% in assay [1]; 25.8% in assay [2]; 33.4% in assay [3]; 7.4% in assay [4]; 1.5% in assay [5]; 35.6% in assay [6].
With `N#CC(C#N)=CNC(=S)Nc1ccc(Cl)c(Cl)c1`, the growth inhibition in assay [1] is 44.1%; in assay [2], 39.7%; in assay [3], 47.6%; in assay [4] it was 37.7%; in assay [5] it was 36%; in assay [6] it was 62.5%.
As for `C=CCC(NC(=O)OC(C)(C)C)C(=O)NC(CCC(=O)OCc1ccc([N+](=O)[O-])cc1)C(N)=O` (stereo not given) (Boc-[AllylGly]-Glu(ONb)-NH2; configuration not given here), the growth inhibition was -7.75% in assay [1]; -36.7% in assay [2]; -20.1% in assay [3]; 9.25% in assay [4]; -2.35% in assay [5]; -9.2% in assay [6].
Consider `O=[N+]([O-])c1c(Cl)cc(Cl)c([N+](=O)[O-])c1-c1ccccc1`, for which the growth inhibition is -17.1% in assay [1]; 9.1% in assay [2]; -14.3% in assay [3]; 7.75% in assay [4]; 14.2% in assay [5]; -31.7% in assay [6].
With `CCOCc1ccccc1C(O)(c1ccc(OC)cc1)c1ccccc1OC` (stereo not given), the growth inhibition was 37.6% in assay [1]; 16.3% in assay [2]; 40.9% in assay [3]; 50.8% in assay [4]; 6.85% in assay [5]; 57.4% in assay [6].
For the compound `N#C/C(=C/c1cccs1)c1ccc(Cl)cc1`, the growth inhibition is -4.6% in assay [1]; -15.2% in assay [2]; -11.8% in assay [3]; -21.1% in assay [4]; -16.1% in assay [5]; 1.85% in assay [6].
Turning to `COC1CCC(/C(C#N)=C/C2CCC(OC)C(OC)C2)CC1` (stereo not given), the growth inhibition in assay [1] is 77.1% (active); in assay [2] it was 66.8%; in assay [3], 77.7% (active); in assay [4], -8.7%; in assay [5], 68.8%; in assay [6], 63%.
Turning to `Cc1ccc(N=NC(=O)NNc2ccc(C)c([N+](=O)[O-])c2)cc1[N+](=O)[O-]`, the growth inhibition was 55% in assay [1]; 3.9% in assay [2]; 17.6% in assay [3]; 16.1% in assay [4]; 6.45% in assay [5]; 32.4% in assay [6].
As to `Cc1cccc(C2=N/C(=C\c3ccccc3)C(=O)O2)c1`, the growth inhibition in assay [1] is 7.15%; in assay [2], 7.5%; in assay [3], 18.8%; in assay [4] it was 10.8%; in assay [5] it was 5.75%; in assay [6] it was 5.35%.
Consider `CCC(C(CC(=O)c1ccccc1)c1ccccc1)[N+](=O)[O-]` (stereo not given), for which the growth inhibition in assay [1] was 9.7%; in assay [2] it was -0.65%; in assay [3], 0.6%; in assay [4], -42.3%; in assay [5], 10.2%; in assay [6] it was -5.65%.
For `CC(C)C(=O)/C=C/c1ccc(Cl)c(Cl)c1`, the growth inhibition in assay [1] was 41.2%; in assay [2] it was 28.2%; in assay [3], 26.4%; in assay [4], -1.85%; in assay [5], 18.9%; in assay [6], 26.8%.
`Cc1c(COC(=O)NC(C)C)c(COC(=O)NC(C)C)c2n1CS(=O)(=O)C2`: the growth inhibition in assay [1] is -16.2%; in assay [2] it was 6.55%; in assay [3], -3.2%; in assay [4], 7.3%; in assay [5], -5.7%; in assay [6] it was 6.35%.
As to `O=C(O)C(c1ccccc1)C1(O)CC2CCC1C2` (stereo not given), the growth inhibition in assay [1] is -38%; in assay [2], -45.5%; in assay [3] it was -36.6%; in assay [4] it was -10.7%; in assay [5] it was -56%; in assay [6], -54.5%.
Consider `O=C(O)CN(CC(=O)O)Cc1ccccc1`, for which the growth inhibition in assay [1] is -22.3%; in assay [2] it was 8.7%; in assay [3] it was 6.8%; in assay [4] it was -71.4%; in assay [5], 7.9%; in assay [6] it was 4.2%.
Turning to `CCCCCCCCCC(=O)N/N=C/c1ccccc1Cl`, the growth inhibition was 9.95% in assay [1]; 36.1% in assay [2]; 29.6% in assay [3]; -9.5% in assay [4]; 19.3% in assay [5]; 30.4% in assay [6].
As for `O=C1c2cc(Cl)ccc2-c2ccc(Cl)cc21`, the growth inhibition is 2.75% in assay [1]; 2.85% in assay [2]; -4.85% in assay [3]; -11.8% in assay [4]; -1.2% in assay [5]; 1.05% in assay [6].
Take `CC(C)NP(=O)(OC1CC(C)(C)N(O)C(C)(C)C1)OC1CC(C)(C)N(O)C(C)(C)C1`: the growth inhibition is 26.1% in assay [1]; 18.6% in assay [2]; 13.4% in assay [3]; -16.3% in assay [4]; 2% in assay [5]; 5.65% in assay [6].
Regarding `C=CCNC(=S)N(C)Cc1ccccc1Cl`, the growth inhibition in assay [1] was -7.2%; in assay [2], 35.5%; in assay [3], 34.8%; in assay [4], -25.9%; in assay [5], 36.4%; in assay [6], 33.6%.
In the case of `O=C(/C=C/c1ccc(Cl)c(Cl)c1)c1ccc2ccccc2c1`, the growth inhibition is 28.2% in assay [1]; 1.95% in assay [2]; -3.7% in assay [3]; -8.6% in assay [4]; 11.2% in assay [5]; 20.2% in assay [6].
As for `CCCCCCCCCCCCCCCCCC(=O)c1ccc(OC)c(OC)c1`, the growth inhibition in assay [1] is -14.8%; in assay [2], -12.8%; in assay [3], -31.1%; in assay [4], -37.5%; in assay [5] it was -24.4%; in assay [6] it was -1.25%.
